# Out of some 390,000 compounds screened, about 17,000 (4.4%) were called active. Roughly 8% stayed inconclusive and do not appear here. What follows is part of a selection rich in actives, with near analogues and random picks from the rest. A number with no mark means an inactive call. Calls follow the shape of the dose curve; as a rule, active = well fitted inhibition curve with a large enough effect; inconclusive = small, poorly fitted or top-dose-only effect; inactive = no such curve, though single readings can be large or run the other way.
# Target: Lysine-specific demethylase 4A (Homo sapiens) (UniProt O75164)
# Sequence (O75164 whole entry, looked up, the tested form may be a part): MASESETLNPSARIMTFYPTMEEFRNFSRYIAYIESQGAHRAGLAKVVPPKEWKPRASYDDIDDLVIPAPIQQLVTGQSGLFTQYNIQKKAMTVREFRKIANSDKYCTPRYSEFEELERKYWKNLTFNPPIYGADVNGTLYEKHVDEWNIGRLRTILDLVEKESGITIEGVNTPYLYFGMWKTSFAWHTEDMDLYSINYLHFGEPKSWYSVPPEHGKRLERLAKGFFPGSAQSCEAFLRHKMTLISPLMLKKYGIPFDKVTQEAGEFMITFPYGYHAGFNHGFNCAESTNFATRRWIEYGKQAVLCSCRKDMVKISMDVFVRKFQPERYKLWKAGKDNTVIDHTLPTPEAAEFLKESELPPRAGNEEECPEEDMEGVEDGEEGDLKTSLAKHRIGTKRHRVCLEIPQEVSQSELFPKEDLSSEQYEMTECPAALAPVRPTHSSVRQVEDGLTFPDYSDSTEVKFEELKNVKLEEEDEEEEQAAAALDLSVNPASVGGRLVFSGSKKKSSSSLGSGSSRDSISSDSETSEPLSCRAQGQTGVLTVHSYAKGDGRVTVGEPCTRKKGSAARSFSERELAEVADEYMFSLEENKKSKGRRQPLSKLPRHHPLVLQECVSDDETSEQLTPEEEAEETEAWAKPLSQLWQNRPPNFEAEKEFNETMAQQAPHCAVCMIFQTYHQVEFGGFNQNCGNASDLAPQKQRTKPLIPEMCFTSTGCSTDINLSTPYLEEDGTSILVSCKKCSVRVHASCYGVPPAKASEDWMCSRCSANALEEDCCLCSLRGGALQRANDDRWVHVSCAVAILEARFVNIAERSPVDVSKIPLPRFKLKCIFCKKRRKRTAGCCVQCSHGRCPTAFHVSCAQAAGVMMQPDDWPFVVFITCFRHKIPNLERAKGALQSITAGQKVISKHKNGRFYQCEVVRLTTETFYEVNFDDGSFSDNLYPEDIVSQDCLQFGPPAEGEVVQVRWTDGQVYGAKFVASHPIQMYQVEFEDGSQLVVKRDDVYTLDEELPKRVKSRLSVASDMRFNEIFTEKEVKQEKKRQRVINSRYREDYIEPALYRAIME
# Experiment: qHTS Assay for Inhibitors of JMJD2A-Tudor Domain; also: nearly all actives have a fitted effect of over 50% in size
# Details: AlphaScreen JMJD2A-Tudor / H3K4me3 peptide binding; series mostly up to 114 µM; activity change, negative = inhibition: at the top concentration
# % is scaled to controls: 0 for no effect and ±100 for the full control effect; potency is read from the fitted curve at half-maximal effect.
Structure (SMILES),Potency,"activity change, negative = inhibition"
COc1cc(OC)c2c(c1)OC(=O)CC2c1cc(OC)c(OC)c(OC)c1 (configuration not stated),,-10.1%
CSc1ccccc1NC(=O)CCS(=O)(=O)c1nc(-c2cccs2)cc(C(F)(F)F)n1,22.4 µM (active),
COc1ccc(-c2cc(C(=O)N(C)CC(=O)Nc3ccccc3Cl)c3ccccc3n2)cc1OC,,5.52%
CCCCN(Cc1ccccc1)C(=O)C1CCN(Cc2sccc2C)CC1,5.62 µM (active),
Cc1oc2ccc(O)c(CN3CCCCC3)c2c1C(=O)Nc1cccc(C(F)(F)F)c1,,-33.7%
CCOC(=O)Cc1csc(NC(=O)CSc2nc(C)cc(=O)[nH]2)n1,20 µM (active),
CC(C)n1c(-c2ccncc2)n[nH]c1=S,22.4 µM (active),
COc1ccccc1CN1CCCC(N2CCN(c3ccc(F)cc3)CC2)C1 (configuration not stated),,-23.8%
COc1ccc(-c2cn3c(C)c(C(=O)Nc4cc(C)cc(C)c4)sc3n2)cc1,,-14.4%
O=C(/C=C/c1ccccc1[N+](=O)[O-])OCC(=O)N1CCCC1,,10.1%
COc1ccccc1-n1c(=S)[nH]c2c(sc(=S)n2-c2ccc(C)cc2C)c1=O,50.1 µM (active),
CCOc1ccc(C2C(C(=O)Nc3ccc(Cl)cc3)=C(C)Nc3nc(C(F)(F)F)nn32)cc1 (configuration not stated),,-9.21%
Cc1ccc(SCC(=O)N2CCN(c3ccc(F)cc3)CC2)cc1,,-0.685%
COc1ccc(CCNC2=C(Cl)C(=O)N(Cc3ccccc3)C2=O)cc1OC,,56.2%
COc1ccc(-n2c(=O)c3sc4ccccc4c3n(CC(=O)Nc3cccc(C)c3)c2=O)cc1,,-7.95%
Cc1cccc(N2CCN(C(=O)c3cccc(S(=O)(=O)N4CCc5ccccc5C4)c3)CC2C)c1 (configuration not stated),,-19.5%
COc1cc(/C=N\NC(=O)C2C(=O)NCC2c2ccccc2)cc(OC)c1O (configuration not stated),,-6.9%
CSc1nc(-c2ccccc2Cl)nc2c1Cc1c(CO)cnc(C)c1O2,,-27.5%
CCC(CC)NC(=O)/C=C/c1cccc([N+](=O)[O-])c1,inactive,
COc1ccc(N(Cc2ccc(N(C)C)cc2)C(=O)c2ccc(S(C)(=O)=O)cc2)cc1,63.1 µM (active),
COc1ccc(CCN=C2SCC(=O)N2Cc2ccccc2)cc1OC,,-12.9%
Cc1onc(-c2ccccc2Cl)c1C(=O)NCCn1ccc2ccccc21,,1.65%
CCOC(=O)c1ccc(NC(=O)C2CC(=O)N(c3ccc(C(C)C)cc3)C2)cc1 (configuration not stated),,-15.4%
CCc1cc(C(=O)c2ccc(OC)cc2)c(NC(=O)CN2CCN(C)CC2)s1,,-35.7%
COc1ccc(C2C(C(C)=O)=C(O)C(=O)N2c2nccs2)cc1 (configuration not stated),,-2.41%
Cc1cc(C)c2oc(C(=O)Nc3c(C(=O)Nc4ccccc4)oc4ccccc34)cc(=O)c2c1,,-6.25%
CCc1ccc(OCCCn2c(CCCNC(=O)C3CCCCC3)nc3ccccc32)cc1,,-13.1% [at 57.1 µM]

# Source: PubChem BioAssay AID504339 (National Center for Advancing Translational Sciences (NCATS), 2011)
